# Experimental data taken from PubChem BioAssay (NCI).
# This is part of a sample that, as a whole, favours compounds with a hit. Of some 83,000 tested, about 20% had one in any assay.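 Compound tested at a single concentration for 48 hours in 96-well plates; a percent growth value below 10 was scored as active.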 A number with no mark means an inactive call. Active and inactive are the calls of the source.
# How the values were obtained:
# Experiment in all cases: NCI-60 one-dose screen, 48 h (100 = growth as untreated, 0 = no growth, -100 = all killed)
# Conditions in all cases: 10 µM unless noted
# HCT-15 colon = tested on: HCT-15 colon
# HT29 colon = tested on: HT29 colon
# SNB-19 CNS = tested on: SNB-19 CNS
# U251 CNS = tested on: U251 CNS
# PC-3 prostate = tested on: PC-3 prostate
# SK-MEL-5 melanoma = tested on: SK-MEL-5 melanoma
# UACC-62 melanoma = tested on: UACC-62 melanoma
# LOX IMVI melanoma = tested on: LOX IMVI melanoma
# SK-MEL-28 melanoma = tested on: SK-MEL-28 melanoma
# SNB-75 CNS = tested on: SNB-75 CNS
Compound,growth (HCT-15 colon),growth (HT29 colon),growth (SNB-19 CNS),growth (U251 CNS),growth (PC-3 prostate),growth (SK-MEL-5 melanoma),growth (UACC-62 melanoma),growth (LOX IMVI melanoma),growth (SK-MEL-28 melanoma),growth (SNB-75 CNS) [%]
Nc1[nH]n2cc(-c3ccc(F)cc3)nc2c1N=Nc1ccc(S(N)(=O)=O)cc1,60.4%,83.6%,86.4%,76.4%,80.6%,76.9%,71.4%,64.5%,84.8%,
COc1cccc(CNc2c3ccccc3nc3ccccc23)c1,24.4%,18.7%,36%,38.7%,38.9%,57.6%,63.5%,19.8%,81.2%,
C=C1CC[C@@H]2C(C)(C)[C@@H](O)CC[C@@]2(C)[C@@H]1COc1ccc2ccc(=O)oc2c1,66.7%,64.3%,85.8%,75.8%,49.7%,61.7%,55.1%,82.8%,92.3%,
CC1CCN(C(=S)SCC(=O)NC(=O)c2ccccc2)CC1,109%,101%,111%,106%,102%,113%,106%,96.9%,111%,
CNC1=CC(=O)c2c(C(=O)OC)c(C)[n+]([O-])c(C)c2C1=O,49.1%,16.5%,81.5%,64%,61.9%,-47.9% (active),27.3%,,96.3%,
NS(=O)(=O)c1ccc(C(=O)NN2C(=O)c3c(Br)c(Br)c(Br)c(Br)c3C2=O)cc1,99.5%,109%,101%,98%,100%,,99.5%,,109%,77.8
COc1cccc(/C=C/C(=O)c2cc3c(N)c(C(=O)Nc4cccc5ccccc45)sc3nc2C)c1,-23.1% (active),-11.2% (active),-18.8% (active),-11.4% (active),27.7%,-19.7% (active),-18.3% (active),-66.8% (active),39.2%,
FC(F)(F)c1ccc(Cn2cc(CSc3nc4ccccc4s3)nn2)cc1,101%,94.4%,101%,96.3%,95.7%,105%,87.3%,110%,105%,
COc1cc2c(cc1OCCCCN1CCN(C(=S)SCCC(C#N)(c3ccccc3)c3ccccc3)CC1)N=C[C@@H]1CCCN1C2=O,-55.5% (active),-65.6% (active),-14.5% (active),-81.9% (active),-16.1% (active),-98.3% (active),-22.7% (active),-83.2% (active),-70.2% (active),
COc1ccc(Oc2nc(Nc3ccc(N4CCOCC4)cc3)ncc2NC(=O)Nc2cc(OC)cc(OC)c2)cc1,82.9%,-32.8% (active),28.3%,-35.8% (active),11.6%,-32.8% (active),-8.63% (active),24.1%,5.33% (active),
CSc1nn2c(-c3ccc4ccccc4c3)ccnc2c1C#N,15.4%,2.83% (active),18.3%,6.98% (active),45.8%,10.1%,18.8%,21.7%,38.9%,
O=C(/C=C/c1cccc(Cl)c1Cl)Nc1ncc(Cc2ccccc2Cl)s1,21.1%,11.9%,47.2%,50.9%,56.5%,45.8%,42.7%,44.7%,58.6%,
O=[N+]([O-])c1cc(NS(=O)(=O)c2ccccc2)ccc1NS(=O)(=O)c1ccccc1,72.1%,84.6%,108%,102%,80.7%,99.4%,85.7%,99%,111%,
O=C1/C(=C/c2ccccc2F)CN(C(=O)C(Cl)Cl)C/C1=C\c1ccccc1F,-66.5% (active),3.2% (active),-84.1% (active),-85.1% (active),-41.3% (active),-77% (active),-59% (active),-86.4% (active),-58.9% (active),
